Of roughly 8,800 targets only a part is listed; those with a hit were picked by preference. About 0.5% of all pairs of compound and target were hits. Unmarked numbers belong to inactive results.
Experiments:
Assay in all cases: log2 fold change, soluble protein after heating vs DMSO (PISA); higher = thermal stabilisation; K562 lysate, 10 uM; active = over 0.2 and 3.5 SD of the protein, either way, in both replicates (recomputed)
alvocidib = compound: CN1CC[C@H](c2c(O)cc(O)c3c(=O)cc(-c4ccccc4Cl)oc23)[C@H](O)C1 [alvocidib]
Outline: (§1)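 K562 pellets were dounce-homogenised in PBS pH 7.4 with 1 mM MgCl2, and the crude extract at 1 mg/mL protein was treated with 10 μM compound for 30 min. Aliquots were heated for 3 min across 48°C-58°C, pooled, and brought to 0.5% NP-40 at 4°C; soluble protein was the supernatant after 21,000xg for 90 min. Soluble protein was quantified by TMTpro 16plex LC-MS/MS with channel sums equalised, and reported as log2 fold change in thermal stability against DMSO controls, with values from duplicates.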

Tubastatin A = compound: CN1CCc2c(c3ccccc3n2Cc2ccc(C(=O)NO)cc2)C1 [Tubastatin A]
Outline: as §1

[1] = compound: CNC(=O)C1=CC=CC=C1NC2=NC(=NC=C2Cl)NC3=C(C=C(C=C3)N4CCOCC4)OC
Outline: as §1

defactinib = compound: CNC(=O)c1ccc(Nc2ncc(C(F)(F)F)c(NCc3nccnc3N(C)S(C)(=O)=O)n2)cc1 [defactinib]
Outline: as §1

[2] = compound: CNc1nc(-c2ccc3c(N)n[nH]c3c2)cc(N2C[C@@H](C(=O)NC3CCCCC3)CC[C@H]2C)n1
Outline: as §1

encorafenib = compound: COC(=O)N[C@@H](C)CNc1nccc(-c2cn(C(C)C)nc2-c2cc(Cl)cc(NS(C)(=O)=O)c2F)n1 [encorafenib]
Outline: as §1

[3] = compound: COC(=O)[C@H](CCSC)NC(=O)C1=C(C=C(C=C1)NC[C@H](CS)N)C2=CC=CC=C2
Outline: as §1

alisertib = compound: COc1cc(Nc2ncc3c(n2)-c2ccc(Cl)cc2C(c2c(F)cccc2OC)=NC3)ccc1C(=O)O [alisertib]
Outline: as §1

[4] = compound: COc1cc2nc(-c3cc(F)ccc3O)nc(N[C@@H]3CNC[C@H]3C(C)(C)O)c2cc1OC
Outline: as §1

gefitinib = compound: COc1cc2ncnc(Nc3ccc(F)c(Cl)c3)c2cc1OCCCN1CCOCC1 [gefitinib]
Outline: as §1

lapatinib = compound: CS(=O)(=O)CCNCc1ccc(-c2ccc3ncnc(Nc4ccc(OCc5cccc(F)c5)c(Cl)c4)c3c2)o1 [lapatinib]
Outline: as §1

pictilisib = compound: CS(=O)(=O)N1CCN(Cc2cc3nc(-c4cccc5[nH]ncc45)nc(N4CCOCC4)c3s2)CC1 [pictilisib]
Outline: as §1

crizotinib = compound: C[C@@H](Oc1cc(-c2cnn(C3CCNCC3)c2)cnc1N)c1c(Cl)ccc(F)c1Cl [crizotinib]
Outline: as §1

[5] = compound: C[C@H](C1=CC=C(C=C1)C(=O)NC2=C3C=CNC3=NC=C2)N
Outline: as §1

duvelisib = compound: C[C@H](Nc1ncnc2nc[nH]c12)c1cc2cccc(Cl)c2c(=O)n1-c1ccccc1 [duvelisib]
Outline: as §1

gandotinib = compound: Cc1cc(Nc2cc(CN3CCOCC3)c3nc(C)c(Cc4ccc(Cl)cc4F)n3n2)n[nH]1 [gandotinib]
Outline: as §1

tozasertib = compound: Cc1cc(Nc2cc(N3CCN(C)CC3)nc(Sc3ccc(NC(=O)C4CC4)cc3)n2)n[nH]1 [tozasertib]
Outline: as §1

doramapimod = compound: Cc1ccc(-n2nc(C(C)(C)C)cc2NC(=O)Nc2ccc(OCCN3CCOCC3)c3ccccc23)cc1 [doramapimod]
Outline: as §1

bafetinib = compound: Cc1ccc(NC(=O)c2ccc(CN3CC[C@H](N(C)C)C3)c(C(F)(F)F)c2)cc1Nc1nccc(-c2cncnc2)n1 [bafetinib]
Outline: as §1

[6] = compound: Cc1cccc(CC(=O)N2CCc3c2ccc(-c2cn(C)c4ncnc(N)c24)c3F)n1
Outline: as §1

Chain of UniProt Q5T5U3 (Q5T5U3 whole entry, looked up): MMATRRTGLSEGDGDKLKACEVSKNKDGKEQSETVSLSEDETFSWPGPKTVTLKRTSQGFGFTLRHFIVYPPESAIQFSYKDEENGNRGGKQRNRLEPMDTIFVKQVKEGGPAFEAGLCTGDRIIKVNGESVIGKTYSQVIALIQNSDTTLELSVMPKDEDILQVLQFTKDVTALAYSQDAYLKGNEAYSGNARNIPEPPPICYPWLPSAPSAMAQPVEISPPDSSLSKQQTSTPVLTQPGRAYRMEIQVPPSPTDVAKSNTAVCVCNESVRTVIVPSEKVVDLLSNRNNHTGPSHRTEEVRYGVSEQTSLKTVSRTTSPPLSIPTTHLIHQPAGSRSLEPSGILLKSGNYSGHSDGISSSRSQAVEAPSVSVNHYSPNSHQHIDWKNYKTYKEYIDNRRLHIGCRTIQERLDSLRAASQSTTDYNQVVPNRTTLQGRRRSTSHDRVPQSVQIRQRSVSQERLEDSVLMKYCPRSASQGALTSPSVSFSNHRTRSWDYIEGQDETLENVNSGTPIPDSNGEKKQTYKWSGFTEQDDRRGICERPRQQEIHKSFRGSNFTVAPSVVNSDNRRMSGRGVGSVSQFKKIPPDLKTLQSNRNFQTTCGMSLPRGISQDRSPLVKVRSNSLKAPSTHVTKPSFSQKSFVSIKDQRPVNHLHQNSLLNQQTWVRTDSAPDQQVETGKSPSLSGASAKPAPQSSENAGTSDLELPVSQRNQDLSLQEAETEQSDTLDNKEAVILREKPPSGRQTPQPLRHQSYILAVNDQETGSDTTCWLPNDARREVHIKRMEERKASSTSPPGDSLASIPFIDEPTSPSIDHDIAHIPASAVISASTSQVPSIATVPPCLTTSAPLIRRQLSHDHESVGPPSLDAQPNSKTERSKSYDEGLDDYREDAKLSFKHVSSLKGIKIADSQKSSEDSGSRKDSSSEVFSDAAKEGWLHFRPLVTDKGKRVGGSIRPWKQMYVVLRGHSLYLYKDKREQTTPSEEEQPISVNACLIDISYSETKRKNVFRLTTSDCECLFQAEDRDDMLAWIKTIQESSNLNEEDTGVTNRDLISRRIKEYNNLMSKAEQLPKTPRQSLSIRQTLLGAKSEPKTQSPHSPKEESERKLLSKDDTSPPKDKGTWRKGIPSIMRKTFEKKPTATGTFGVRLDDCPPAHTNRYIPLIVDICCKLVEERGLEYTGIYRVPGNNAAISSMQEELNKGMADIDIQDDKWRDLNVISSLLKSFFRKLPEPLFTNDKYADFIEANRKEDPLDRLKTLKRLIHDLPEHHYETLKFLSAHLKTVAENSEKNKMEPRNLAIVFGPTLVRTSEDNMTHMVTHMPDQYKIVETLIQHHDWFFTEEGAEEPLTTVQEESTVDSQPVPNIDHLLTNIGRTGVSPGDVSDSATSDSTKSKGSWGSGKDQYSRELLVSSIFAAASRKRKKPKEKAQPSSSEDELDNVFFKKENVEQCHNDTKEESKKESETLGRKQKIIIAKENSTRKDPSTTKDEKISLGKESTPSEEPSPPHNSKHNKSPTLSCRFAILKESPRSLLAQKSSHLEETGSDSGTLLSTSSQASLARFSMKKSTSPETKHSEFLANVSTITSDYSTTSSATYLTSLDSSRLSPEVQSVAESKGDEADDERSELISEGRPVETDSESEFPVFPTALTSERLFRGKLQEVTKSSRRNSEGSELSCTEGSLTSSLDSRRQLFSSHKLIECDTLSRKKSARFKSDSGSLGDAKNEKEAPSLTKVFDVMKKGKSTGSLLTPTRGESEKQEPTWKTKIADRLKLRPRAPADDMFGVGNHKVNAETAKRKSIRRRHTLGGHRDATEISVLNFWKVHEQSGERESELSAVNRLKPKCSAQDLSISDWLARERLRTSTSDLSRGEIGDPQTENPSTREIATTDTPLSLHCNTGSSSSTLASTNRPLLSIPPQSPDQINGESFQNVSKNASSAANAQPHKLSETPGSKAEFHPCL
Chain of UniProt Q92974 (Q92974 whole entry, looked up): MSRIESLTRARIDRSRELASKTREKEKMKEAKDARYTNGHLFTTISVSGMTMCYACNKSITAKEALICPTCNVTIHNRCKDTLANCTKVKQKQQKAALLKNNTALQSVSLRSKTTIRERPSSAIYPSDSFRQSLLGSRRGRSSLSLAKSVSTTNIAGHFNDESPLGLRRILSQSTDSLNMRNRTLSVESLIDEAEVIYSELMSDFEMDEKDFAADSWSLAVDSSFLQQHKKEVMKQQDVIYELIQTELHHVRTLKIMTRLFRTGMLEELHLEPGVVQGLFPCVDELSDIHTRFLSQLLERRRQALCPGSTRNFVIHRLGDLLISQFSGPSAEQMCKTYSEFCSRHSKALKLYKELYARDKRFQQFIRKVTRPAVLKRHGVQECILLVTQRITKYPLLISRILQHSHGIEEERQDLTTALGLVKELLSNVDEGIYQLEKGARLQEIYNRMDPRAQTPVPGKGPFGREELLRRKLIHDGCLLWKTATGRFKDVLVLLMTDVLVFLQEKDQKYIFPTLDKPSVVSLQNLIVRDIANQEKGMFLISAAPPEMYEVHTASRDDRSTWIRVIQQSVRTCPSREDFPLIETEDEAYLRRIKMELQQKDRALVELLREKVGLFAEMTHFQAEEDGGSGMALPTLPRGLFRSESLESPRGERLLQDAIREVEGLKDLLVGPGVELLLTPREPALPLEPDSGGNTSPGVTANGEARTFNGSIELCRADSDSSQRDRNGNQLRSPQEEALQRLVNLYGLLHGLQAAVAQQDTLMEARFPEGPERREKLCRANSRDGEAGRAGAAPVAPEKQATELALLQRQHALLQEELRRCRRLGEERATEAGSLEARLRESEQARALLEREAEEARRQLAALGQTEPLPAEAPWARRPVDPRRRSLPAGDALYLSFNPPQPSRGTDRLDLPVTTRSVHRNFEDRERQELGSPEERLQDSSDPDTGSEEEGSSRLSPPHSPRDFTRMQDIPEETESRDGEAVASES
Chain of UniProt Q9BXX2 (Q9BXX2 whole entry, looked up): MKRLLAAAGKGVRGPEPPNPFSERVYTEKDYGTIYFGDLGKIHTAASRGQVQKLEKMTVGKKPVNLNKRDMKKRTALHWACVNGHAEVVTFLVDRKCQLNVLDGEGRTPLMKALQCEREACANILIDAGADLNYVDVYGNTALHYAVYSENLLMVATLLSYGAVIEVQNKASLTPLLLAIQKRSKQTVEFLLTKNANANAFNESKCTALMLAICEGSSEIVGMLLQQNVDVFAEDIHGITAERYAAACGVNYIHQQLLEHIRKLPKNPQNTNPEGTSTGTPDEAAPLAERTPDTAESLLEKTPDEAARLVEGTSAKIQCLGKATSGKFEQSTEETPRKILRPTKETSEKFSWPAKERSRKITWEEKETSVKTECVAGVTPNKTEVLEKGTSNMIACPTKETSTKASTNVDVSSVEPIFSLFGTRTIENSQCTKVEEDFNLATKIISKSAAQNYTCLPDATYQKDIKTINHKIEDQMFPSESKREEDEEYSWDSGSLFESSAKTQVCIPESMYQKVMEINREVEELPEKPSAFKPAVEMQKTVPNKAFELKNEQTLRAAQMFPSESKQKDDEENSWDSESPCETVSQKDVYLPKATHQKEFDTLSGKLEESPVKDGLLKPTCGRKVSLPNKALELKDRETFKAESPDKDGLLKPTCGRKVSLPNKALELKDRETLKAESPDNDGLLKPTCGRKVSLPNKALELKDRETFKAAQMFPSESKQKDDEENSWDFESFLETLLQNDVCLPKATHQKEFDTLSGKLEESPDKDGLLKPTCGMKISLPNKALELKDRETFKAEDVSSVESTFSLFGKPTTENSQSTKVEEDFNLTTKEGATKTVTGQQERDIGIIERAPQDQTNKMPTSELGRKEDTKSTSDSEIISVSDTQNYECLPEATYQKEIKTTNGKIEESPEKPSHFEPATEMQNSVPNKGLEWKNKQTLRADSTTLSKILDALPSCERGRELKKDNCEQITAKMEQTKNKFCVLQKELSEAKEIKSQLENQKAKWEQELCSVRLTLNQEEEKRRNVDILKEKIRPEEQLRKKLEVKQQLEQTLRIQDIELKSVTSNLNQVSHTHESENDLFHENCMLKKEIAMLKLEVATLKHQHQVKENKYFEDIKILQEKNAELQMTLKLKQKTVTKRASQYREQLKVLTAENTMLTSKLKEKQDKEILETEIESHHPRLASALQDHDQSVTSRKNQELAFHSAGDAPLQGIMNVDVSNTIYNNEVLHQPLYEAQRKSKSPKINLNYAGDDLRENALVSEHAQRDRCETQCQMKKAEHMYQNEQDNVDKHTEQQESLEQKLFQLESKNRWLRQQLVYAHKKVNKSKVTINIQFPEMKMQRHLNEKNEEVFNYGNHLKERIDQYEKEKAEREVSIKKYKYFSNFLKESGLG
Chain of UniProt P31751 (P31751 whole entry, looked up): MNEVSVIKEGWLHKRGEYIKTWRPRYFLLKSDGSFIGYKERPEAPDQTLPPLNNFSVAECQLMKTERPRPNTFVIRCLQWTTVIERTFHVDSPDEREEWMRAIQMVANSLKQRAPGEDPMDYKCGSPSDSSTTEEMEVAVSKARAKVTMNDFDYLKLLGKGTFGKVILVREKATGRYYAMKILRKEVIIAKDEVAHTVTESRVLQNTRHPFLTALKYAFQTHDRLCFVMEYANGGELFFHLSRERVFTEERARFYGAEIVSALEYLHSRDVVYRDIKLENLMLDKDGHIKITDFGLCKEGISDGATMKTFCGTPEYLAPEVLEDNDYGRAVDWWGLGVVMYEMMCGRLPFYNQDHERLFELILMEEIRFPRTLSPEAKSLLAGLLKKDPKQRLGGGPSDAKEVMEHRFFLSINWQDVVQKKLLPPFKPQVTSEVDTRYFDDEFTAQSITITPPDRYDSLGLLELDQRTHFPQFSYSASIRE
Chain of UniProt Q9NXU5 (Q9NXU5 whole entry, looked up): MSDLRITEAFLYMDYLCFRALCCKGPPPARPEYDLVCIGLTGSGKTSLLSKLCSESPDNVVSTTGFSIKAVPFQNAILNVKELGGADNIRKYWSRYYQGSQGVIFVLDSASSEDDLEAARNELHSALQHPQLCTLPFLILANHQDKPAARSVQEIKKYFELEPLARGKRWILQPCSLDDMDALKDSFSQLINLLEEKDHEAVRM

Target	log2 fold change (alvocidib)	log2 fold change (Tubastatin A)	log2 fold change [1]	log2 fold change (defactinib)	log2 fold change [2]	log2 fold change (encorafenib)	log2 fold change [3]	log2 fold change (alisertib)	log2 fold change [4]	log2 fold change (gefitinib)	log2 fold change (lapatinib)	log2 fold change (pictilisib)	log2 fold change (crizotinib)	log2 fold change [5]	log2 fold change (duvelisib)	log2 fold change (gandotinib)	log2 fold change (tozasertib)	log2 fold change (doramapimod)	log2 fold change (bafetinib)	log2 fold change [6]
ACSL1 (UniProt P33121)	0.02	-0.169	0.001	0.096	-0.062	0.007	-0.052	0.057	-0.08	-0.036	-0.03	-0.094	-0.115	0.021	0.043	-0.049	0.033	0.053	-0.038	0.061
ADD1 isoform 3 (UniProt P35611)	0.016	0.007	-0.013	0.015	0.031	0.004	-0.034	0.03	0.006	-0.01	-0.017	0.003	0.014	-0.011	0.014	-0.001	-0.002	0.002	0.002	-0.019
ARHGEF2 (UniProt Q92974)	-0.009	-0.081	0.047	-0.004	0.058	0.07	0.071	0.018	-0.005	0.007	0.014	0.005	-0.016	0.006	-0.017	0.025	0.018	0.089	-0.045	0.04
ARHGAP21 (UniProt Q5T5U3)	0.032	0.008	0.03	0.015	0.056	0.079	0.101	-0.023	-0.007	-0.095	0.081	-0.116	-0.073	0.071	-0.007	0.102	-0.092	0.013	-0.133	0.053
AGPAT1 (UniProt Q99943)	-0.002	-0.015	0.052	-0.007	-0.033	0.075	-0.016	-0.015	-0.232	0.028	-0.122	0.009	-0.029	-0.019	0.009	-0.034	0.041	0.028	-0.057	0.091
ALDH18A1 (UniProt P54886)	-0.005	-0.049	0.005	0.006	-0.01	-0.009	0.062	0.01	0.017	0.001	-0.052	-0.063	-0.034	0.001	-0.017	-0.064	0.002	0.047	-0.006	0.018
APEX1 (UniProt P27695)	0.13	-0.07	0.006	0.023	0.038	-0.024	0.076	0	-0.019	-0.064	0.022	0.039	-0.01	0.352 (active)	-0.025	-0.042	-0.029	-0.045	0.106	-0.067
ALDH5A1 isoform 2 (UniProt P51649)	0.063	0.048	0.007	0.016	-0.02	-0.028	0.077	0.001	0.006	-0.042	-0.012	-0.049	-0.044	0	-0.056	-0.059	0.005	-0.011	0.008	-0.035
ANKRD27 (UniProt Q96NW4)	-0.056	-0.118	0.046	0.035	0.003	-0.007	0.103	-0.053	-0.087	0.03	0.025	-0.026	-0.095	-0.03	-0.025	0.049	0.002	-0.009	-0.059	0.022
ACOX1 isoform 2 (UniProt Q15067)	-0.049	0.041	0.012	0.012	0.017	-0.015	-0.255 (active)	0	0.01	0.018	-0.003	-0.003	-0.004	-0.112	-0.012	0.167	0.043	0.024	-0.01	0.054
ANKRD30B (UniProt Q9BXX2)	-0.307	0.007	-0.01	-0.155	0.284	-0.113	0.164	-0.002	-0.067	-0.036	-0.049	-0.068	–	-0.558 (active)	0.087	0.337	-0.005	–	-0.163	0.397
ACIN1 (UniProt E7EQT4)	-0.093	0.095	0.003	-0.038	0.06	0.022	-0.033	-0.039	-0.011	0.051	-0.001	-0.047	-0.1	-0.28 (active)	-0.021	0.047	0	0.068	-0.063	0.032
ANLN (UniProt Q9NQW6)	-0.037	-0.196	0.058	0.012	0.011	0.036	0.102	0.051	0.004	0.03	-0.007	0.004	-0.02	-0.037	-0.02	0.024	0.052	0.01	-0.038	0.028
AKT2 (UniProt P31751)	0.001	-0.061	0.036	-0.013	-0.064	0.028	0.037	0.003	-0.005	-0.013	-0.022	0.005	0.015	-0.007	-0.005	-0.022	0.033	-0.015	0.051	-0.036
ARL15 (UniProt Q9NXU5)	0.177	-0.002	-0.013	-0.013	-0.021	0.037	-0.211	0.005	0	-0.057	-0.001	0.097	0	0.682 (active)	-0.004	-0.098	0.023	0.06	0.225	-0.118
ARHGEF1 (UniProt M0QZR4)	0.011	-0.085	0.016	-0.005	-0.016	0.022	0.063	0.001	-0.01	-0.014	0.006	-0.011	-0.041	-0.038	-0.007	-0.012	0.029	0.02	-0.019	0.106

From the supplement of paper PMC10849652
